Unmarked numbers belong to inactive results. Active and inactive are the calls of the source. Cut-off read from the data, not from the text of the source, unless noted: active = inhibition above about 33%; inactive = the rest.
Legend:
[1] = StAR promoter reporter inhibitors, counter-screen for LRH-1 inverse agonist project, cell-based, luminescence, high throughput (AID 651611; in the data active = inhibition above about 28%); details: StAR promoter luciferase reporter counterscreen, at 3.6 µM, stronger effect = higher value
[2] = target: Nuclear receptor subfamily 5 group A member 2 (Homo sapiens) (UniProt O00482); test: LRH-1 (NR5A2) inverse agonists, retest, confirmation, cell-based, luminescence (AID 651613; in the data active = inhibition above about 42%;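 note: HEK293T cells co-transfected with LRH-1 and StAR promoter luciferase reporter; 0% = vehicle wells and 100% = parental cells lacking receptor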); details: cell-based LRH-1 luciferase reporter, inverse agonism; at 3.6 µM; stronger effect = higher value
[3] = target: Steroidogenic factor 1 (Homo sapiens) (UniProt Q13285); test: SF1 (NR5A1) inverse agonists, counter-screen for LRH-1 inverse agonist project, cell-based, luminescence, high throughput (AID 651614; in the data active = inhibition above about 44%;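 note: cells cotransfected with StAR promoter reporter and SF1 expression vector; 0% = vehicle on cells with receptor and 100% = vehicle on cells lacking receptor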); details: cell-based SF1 luciferase reporter, at 3.6 µM, stronger effect = higher value
[4] = VP16 transactivation reporter inhibitors, counter-screen for LRH-1 inverse agonist project, cell-based, luminescence, high throughput (AID 651615); details: Gal4-VP16 luciferase reporter cells, at 3.6 µM, stronger effect = higher value

Chain of Nuclear receptor subfamily 5 group A member 2 (Homo sapiens) (O00482 whole entry, looked up): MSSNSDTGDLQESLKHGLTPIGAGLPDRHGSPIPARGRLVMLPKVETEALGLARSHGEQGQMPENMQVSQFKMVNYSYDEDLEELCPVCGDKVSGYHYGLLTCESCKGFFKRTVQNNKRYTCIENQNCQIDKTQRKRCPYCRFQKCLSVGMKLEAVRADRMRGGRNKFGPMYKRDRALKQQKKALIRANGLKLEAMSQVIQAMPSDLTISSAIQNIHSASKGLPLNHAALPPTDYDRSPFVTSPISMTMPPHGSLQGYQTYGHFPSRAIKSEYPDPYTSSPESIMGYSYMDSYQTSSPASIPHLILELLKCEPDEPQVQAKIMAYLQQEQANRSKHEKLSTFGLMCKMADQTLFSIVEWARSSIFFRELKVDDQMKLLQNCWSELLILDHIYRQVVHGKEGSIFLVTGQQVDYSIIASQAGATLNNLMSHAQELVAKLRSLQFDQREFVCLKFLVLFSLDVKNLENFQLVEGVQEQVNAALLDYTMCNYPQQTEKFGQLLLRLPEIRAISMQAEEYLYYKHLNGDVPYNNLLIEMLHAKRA
Chain of Steroidogenic factor 1 (Homo sapiens) (Q13285 whole entry, looked up, the tested form may be a part): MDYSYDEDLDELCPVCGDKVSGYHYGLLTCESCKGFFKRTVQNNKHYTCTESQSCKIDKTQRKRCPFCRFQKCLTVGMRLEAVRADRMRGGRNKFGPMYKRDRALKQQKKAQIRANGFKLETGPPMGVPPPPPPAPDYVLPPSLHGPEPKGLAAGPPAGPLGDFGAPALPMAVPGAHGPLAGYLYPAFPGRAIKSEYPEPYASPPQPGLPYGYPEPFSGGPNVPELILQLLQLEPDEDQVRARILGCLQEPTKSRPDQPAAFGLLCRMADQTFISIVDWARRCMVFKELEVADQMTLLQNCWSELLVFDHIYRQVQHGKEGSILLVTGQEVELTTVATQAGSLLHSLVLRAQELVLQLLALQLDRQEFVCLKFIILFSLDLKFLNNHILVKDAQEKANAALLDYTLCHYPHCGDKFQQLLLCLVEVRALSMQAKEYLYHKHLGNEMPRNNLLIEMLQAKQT

Question: With `O=C(c1ccc(=O)n(Cc2ccccc2)n1)N1CCN(C/C=C/c2ccccc2)CC1` as the compound, how does the inhibition [1] read?
Answer: 2.26%

Question: What about the inhibition [2] of the same compound?
Answer: 52.9% (active)

Question: And the inhibition [3]?
Answer: 28%

Question: What about the inhibition [4] of the same compound?
Answer: 5.07%

Question: With `CC(=O)Nc1cccc(C(=O)OCC(=O)N2CCN(C(=O)COC(=O)c3cccc(NC(C)=O)c3)CC2)c1` as the compound, how does the inhibition [1] read?
Answer: 21.9%

Question: And the inhibition [2]?
Answer: 55.5% (active)

Question: What about the inhibition [3] of the same compound?
Answer: 47.6% (active)

Question: And the inhibition [4]?
Answer: -10.3%

Question: Which inhibition [1] does the source give for `CC(C)=NOc1cc(NC(=O)CCl)cc([N+](=O)[O-])c1` here?
Answer: 37.5% (active)

Question: What about the inhibition [2] of the same compound?
Answer: 56.3% (active)

Question: And the inhibition [3]?
Answer: 56.4% (active)

Question: And the inhibition [4]?
Answer: 13%

Question: For `O=C(CSc1ccccn1)Nc1nonc1[N+](=O)[O-]`, which inhibition [1] is on record?
Answer: 10.8%

Question: What about the inhibition [2] of the same compound?
Answer: 16.9%

Question: And the inhibition [3]?
Answer: 26.5%

Question: What about the inhibition [4] of the same compound?
Answer: -15.1%

Question: For `CCOC(=O)c1cc(C#N)c(N2CCCCC2)nc1-c1ccccc1`, which inhibition [1] is on record?
Answer: 8.89%

Question: What about the inhibition [2] of the same compound?
Answer: 53.8% (active)

Question: And the inhibition [3]?
Answer: 40.6%

Question: What about the inhibition [4] of the same compound?
Answer: -5.07%

Question: What does the source list for `COc1ccc(-n2c(N)c(C(=O)NCc3cccnc3)sc2=S)cc1`?
Answer: inhibition [1]: 4.01%; inhibition [2]: 48.7% (active); inhibition [3]: 50.4% (active); inhibition [4]: -1.03%

Question: For `COc1ccc(NC(=O)COC(=O)c2cc(S(=O)(=O)N3CCCC3)ccc2O)cc1`, which inhibition [1] is on record?
Answer: 4.86%

Question: And the inhibition [2]?
Answer: 52% (active)

Question: And the inhibition [3]?
Answer: 46.3% (active)

Question: And the inhibition [4]?
Answer: 0.43%

Question: Which results are given for `Cc1ccc(Cn2nc(C)c(NC(=O)c3noc4c3CCCCC4)c2C)cc1`?
Answer: inhibition [1]: 14.1%; inhibition [2]: 53.6% (active); inhibition [3]: 50.7% (active); inhibition [4]: -1.13%

Question: What does the source list for `Cn1nc(C(C)(C)C)cc1C(=O)NCc1ccc2c(c1)OCO2`?
Answer: inhibition [1]: 14.8%; inhibition [2]: 59.8% (active); inhibition [3]: 58.3% (active); inhibition [4]: 50.6% (active)

Question: For `CCCCCCCN(C(=O)CCl)c1ccccc1C`, which inhibition [1] is on record?
Answer: 21%

Question: What about the inhibition [2] of the same compound?
Answer: 49.9% (active)

Question: And the inhibition [3]?
Answer: 42.9% (active)

Question: What about the inhibition [4] of the same compound?
Answer: -8.25%

Question: What does the source list for `CCOc1ccc(S(=O)(=O)NCc2ccncc2)cc1`?
Answer: inhibition [1]: 25.8%; inhibition [2]: 61.1% (active); inhibition [3]: 59.4% (active); inhibition [4]: 51.8% (active)

Question: Which results are given for `CCOc1ccc(Br)cc1/C(C)=N\NC1=NCCN1`?
Answer: inhibition [1]: 1.83%; inhibition [2]: 36.8%; inhibition [3]: 36.7%; inhibition [4]: 33.2% (active)

Question: For `Cc1ccc(NC(=O)CSc2nnc(CNC(=O)c3ccco3)n2C)c(C)c1`, which inhibition [1] is on record?
Answer: 6.66%

Question: What about the inhibition [2] of the same compound?
Answer: 58.5% (active)

Question: And the inhibition [3]?
Answer: 51.4% (active)

Question: What about the inhibition [4] of the same compound?
Answer: -7.24%

Question: Which inhibition [1] does the source give for `Cc1cc(Br)ccc1NC(=O)CN1C(=O)CCC1=O` here?
Answer: 7.63%

Question: What about the inhibition [2] of the same compound?
Answer: 58.1% (active)

Question: What about the inhibition [3] of the same compound?
Answer: 72.2% (active)

Question: What about the inhibition [4] of the same compound?
Answer: 4.01%

Question: Which results are given for `Cc1c(C#N)c(O)n(CCO)c(=O)c1N=Nc1ccc2c(c1)COC2=O`?
Answer: inhibition [1]: 17.9%; inhibition [2]: 39.5%; inhibition [3]: 52.1% (active); inhibition [4]: -1%

Question: For `O=C(COc1ccc2c3c(c(=O)oc2c1)CCC3)NCc1ccncc1`, which inhibition [1] is on record?
Answer: 0.83%

Question: What about the inhibition [2] of the same compound?
Answer: 50% (active)

Question: And the inhibition [3]?
Answer: 41.4%

Question: What about the inhibition [4] of the same compound?
Answer: -2.51%

Question: For `Cc1nnsc1S(=O)c1ccc(Br)cc1` (stereo not given), which inhibition [1] is on record?
Answer: 4.11%

Question: What about the inhibition [2] of the same compound?
Answer: 45.4% (active)

Question: What about the inhibition [3] of the same compound?
Answer: 44.9% (active)

Question: And the inhibition [4]?
Answer: 3.37%

Question: Which results are given for `CC1(C)CC2CC(C)(CN2S(=O)(=O)c2ccc(C(=O)Nc3cccc(S(=O)(=O)N4CCOCC4)c3)cc2)C1` (stereo not given)?
Answer: inhibition [1]: 13%; inhibition [2]: 59% (active); inhibition [3]: 56.4% (active); inhibition [4]: 56% (active)

Question: What does the source list for `O=C(Nc1cccc(S(=O)(=O)N2CCCCC2)c1)c1ccc([N+](=O)[O-])o1`?
Answer: inhibition [1]: 33.8% (active); inhibition [2]: 67.3% (active); inhibition [3]: 69.2% (active); inhibition [4]: -4.21%

Question: What does the source list for `O=C(CSc1nc2cccc(F)c2c(=O)n1-c1ccccc1)Nc1ccc2c(c1)CCC2`?
Answer: inhibition [1]: 19.2%; inhibition [2]: 57.3% (active); inhibition [3]: 57.5% (active); inhibition [4]: -5.06%

Question: What does the source list for `O=C(Nc1cccnc1)c1ccc([N+](=O)[O-])o1`?
Answer: inhibition [1]: 27.2%; inhibition [2]: 61.9% (active); inhibition [3]: 58.5% (active); inhibition [4]: -15.2%

Question: With `Clc1ccc2c(c1)-c1ccccc1C1=NCCN12` as the compound, how does the inhibition [1] read?
Answer: 51.8% (active)

Question: What about the inhibition [2] of the same compound?
Answer: 90.7% (active)

Question: What about the inhibition [3] of the same compound?
Answer: 70.4% (active)

Question: And the inhibition [4]?
Answer: 64.1% (active)

Question: What does the source list for `CCn1c2ccccc2c2cc(/C=N/n3c(C)nnc3C)ccc21`?
Answer: inhibition [1]: 27.4%; inhibition [2]: 26.4%; inhibition [3]: 38.5%; inhibition [4]: -25%

Question: For `CCn1c2ccccc2c2cc(/C=N/n3cnnc3)ccc21`, which inhibition [1] is on record?
Answer: -4.6%

Question: What about the inhibition [2] of the same compound?
Answer: 30.4%

Question: What about the inhibition [3] of the same compound?
Answer: 19.8%

Question: What about the inhibition [4] of the same compound?
Answer: 10.1%

Question: Which results are given for `O=C(Cc1ccc(Cl)cc1Cl)Nc1ccncc1Cl`?
Answer: inhibition [1]: 16.4%; inhibition [2]: 65.9% (active); inhibition [3]: 70% (active); inhibition [4]: 47.1% (active)
